Results: the supplement of paper PMC10338343

Test system: MILI (PIWIL2) piRISC loaded with L1MC piRNA (26 nt)
Experiment: pre-steady-state target cleavage rate (min^-1); guide: L1MC piRNA 5'p-UAACUAAAUACUAUGCAAGCUGUAGG; MIWI and MILI are mouse PIWI proteins and EfPiwi is from a freshwater sponge; tags in brackets are library labels; higher = faster piRNA-guided slicing of the target
Settings: auxiliary factor: none (no GTSF1)
Outline: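 Active affinity-purified piRISC (1 nM) loaded with one synthetic guide was mixed with a transcribed, DNA-blocked target RNA library (0.1 nM), with or without 500 nM GTSF1 partner protein, in HEPES–potassium acetate buffer at 33 °C for 0–8 or 0–960 min. Uncleaved targets were sequenced, normalised to depth and to weakly complementary targets, and pooled across three trials, with k3 capped at 0.0001 min^-1. The pre-steady-state cleavage rate was determined with a burst-and-steady-state fit.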

pre-steady-state target cleavage rate, < 0.0001:
UCCUGGAUGUCGAACGUAAGUAUUUUGUUA
UCCUGGAUGUCGAACGAUAGUAUUUACAUA
UCCUGGAUGUCGAACGUAUGUUUUAGUUA
UCCUGGAUGUCGAACGUUUGUAUUUAGUAA
UCCUGGAUGUCGAACGUAUGAUAUUAGUUA
UCCUGGAUGUCGAACGAUAGUAUUUAUGUUA
